# Experimental data as given in the supplement of paper PMC6555819.
# Tests used:
# Assay in all cases: PBM binding z-score (relative to random genomic background probes); higher = stronger binding; sequences stand for … in GC…GCGATTGACAGCGTAGAATGAAGG
# [1] = system: FXR:RXRa (NR concentration 270 nM, RXRa partner concentration 90 nM)
# How it was run: (§1)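 Binding z-scores take random background probes as their reference. They come from custom Agilent 4×180K protein-binding microarrays incubated 1 h with ligand-free nuclear receptor dimers, with antibodies against each partner (one per run) detecting binding. Scanned fluorescence was regression-normalized.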
# [2] = system: LXRa:RXRa (NR concentration 270 nM, RXRa partner concentration 90 nM)
# How it was run: as §1
# [3] = system: LXRa homodimer (NR concentration 270 nM)
# How it was run: as §1
# [4] = system: LXRb:RXRa (NR concentration 270 nM, RXRa partner concentration 90 nM)
# How it was run: as §1
# [5] = system: LXRb homodimer (NR concentration 270 nM)
# How it was run: as §1
# [6] = system: PPARa:RXRa (NR concentration 270 nM, RXRa partner concentration 90 nM)
# How it was run: as §1
# [7] = system: PPARg:RXRa (NR concentration 180 nM, RXRa partner concentration 90 nM)
# How it was run: as §1
# [8] = system: PPARg:RXRa 270nM:90nM, anti-RXR (NR concentration 270 nM, RXRa partner concentration 90 nM)
# How it was run: as §1
# [9] = system: PPARg:RXRa 30nM:10nM, anti-RXR (NR concentration 30 nM, RXRa partner concentration 10 nM)
# How it was run: as §1
# [10] = system: PPARg:RXRa 90nM:30nM, anti-RXR (NR concentration 90 nM, RXRa partner concentration 30 nM)
# How it was run: as §1
Sequence,PBM binding z-score [1],PBM binding z-score [2],PBM binding z-score [3],PBM binding z-score [4],PBM binding z-score [5],PBM binding z-score [6],PBM binding z-score [7],PBM binding z-score [8],PBM binding z-score [9],PBM binding z-score [10]
CGTTACGGGTCAAGGTTATAGCACGGGTGGTACG,5.94,3.83,0.0546,3.09,-0.0956,5.35,4.95,4.72,1.51,3.37
CAAACTAGGTCAAAGGTAAAAGTCGAGCCAACCA,5.4,4.12,0.676,3.51,0.646,6.67,13,10.3,12.5,12.1
TAGCCTAGGTCATTGGGCCAGTGTAGTACGCATC,4.3,3.42,0.864,2.46,0.102,3.86,3.6,3.76,0.587,2.41
CCTAGTTGGTAAAGGTCACACACGCTATAGGTAC,6.25,5.71,4.56,5.64,2.13,5.93,5.47,6.3,4,5.63
CCTACTGGGCCTTTCAGAGGTCATTGATCATATG,2.73,4.97,8.02,3.71,0.477,3.35,0.785,2.22,0.333,1.2
ATCTCTAGGTACGACTCAGTTCAGTGAAGAACGC,0.373,0.42,0.735,0.686,1.15,0.0584,0.161,0.105,0.235,-0.098
GTTATTAGTTGAAAGGGCAACCGAATGATTCTCG,1.4,1.73,1.19,1.56,1.28,3.14,3.9,5.52,3.84,5.47
CCGACTGGGGCAGACAGGTTACCATACCATCCGG,-0.305,-0.476,-0.144,-0.341,-0.833,0.114,0.832,0.0365,-0.675,-0.262
TCGAGTAGGTTACCAATGGGGCATTCAGCTTTCT,0.0683,1.23,-0.798,0.966,-0.683,1.26,0.191,1.15,1.14,1.11
CCTACTGGGCCATGCAGAGGTCATTGATCATATG,2.63,3.58,4.68,3.51,-0.363,3.84,2.51,3.33,1.11,2.41
GCTTGTAGATCAAGGTCAAGAAAGACTAAGCTAA,3.17,3.25,0.618,3.02,0.0549,3.91,1.86,3.04,0.697,2.12
ATCTCTAGCTAAAAGTTCAGTGAATCCCGAGGAT,0.149,0.948,1.36,0.693,0.99,0.474,0.264,1.29,0.52,0.949
ATCTCTAGGAAAAGTTCAGTGAAAGATCGATAGA,0.71,1.22,0.761,0.737,0.622,0.611,0.521,1.56,0.619,1.36
TCTGCGAGGTCAGTTGGTCAGCTAACGAGCTGCC,4.64,3.16,0.00554,2.69,1.26,3.99,2.69,3.5,1.59,2.61
CGTCCAAGGTCAATGCTAGGTCAGGGAAAGCATT,6.82,5.42,2.86,4.1,0.919,5.17,4.49,4.52,1.47,3.37
AGAATGAGGTTAAGATCAGGGAAACAGAATACAT,2.37,2.14,-0.0625,1.9,-0.0135,3.67,2.46,2.54,1.11,1.75
GCAGACAGCTGAAACGCAGGTAACTCAGGGTGGC,-0.689,-0.548,-0.369,-1.06,-1.49,-0.559,0.436,-0.461,-0.695,-0.928
ATCTCTAGGTAACCAAGTTCACTGAATGCCGAAC,0.969,1.87,2,1.58,1.09,2.25,1.1,1.54,0.634,1.2
TCATATACGTAAAGGTGAAAGTCGAACGATATGA,0.717,1.21,-0.0647,1.44,0.339,2.63,1.64,2.52,3.86,3.15
TAGCCTAGGTGATTCAGGGGCCAGTATAGAAAGC,-0.423,-0.634,-0.348,-0.094,-0.239,0.0128,0.0919,-0.199,-0.433,0.0704
GATACAGGGTCAAGGCCAAAGTACGCGTATTGAT,6.56,4.57,0.296,4.15,0.33,5.6,6.18,5.96,2.37,4.76
CGAACTAGGTCAAAACAGGACAGTGAAGGATGAT,3.26,3.07,0.154,1.86,0.313,4.54,6.73,5.86,3.32,5.36
ATCTCTAGGTAACGTTCAGTGAAAGATCGATAGA,0.596,0.51,-0.179,0.297,0.462,0.836,0.58,0.792,0.317,0.669
